From PubChem BioAssay AID434968 (Broad Institute, 2010)
Screen size: about 2,100 compounds; about 1,800 (86%) were called active. The set was probably picked from earlier hits. Not all results are given here. A number with no mark means an inactive call. The rule behind the calls is not given here.

Assay: counter-screen GFP chromophore formation inhibition, dose response, counter-screen, biochemical, fluorescence, homogeneous (AID 434968)
Conditions: cell-free GFP chromophore formation

SMILES	EC50
Oc1ccc(N=Cc2sc3ccccc3c2Cl)cc1	> 38 µM
CC1(N2CCOCC2)CC2(O)C(=[N+]1[O-])CCc1nonc12 (centres undefined)	24.9 µM (active)
O=C(Nc1ccccc1)c1nnsc1S(=O)(=O)c1ccc(Cl)cc1	11.7 µM (active)
O=C(Oc1ccc(Br)cc1C(=S)N1CCOCC1)c1cccc([N+](=O)[O-])c1	> 38 µM
NC(=O)CC[C@@H]1NC(=O)[C@H](CO)NC(=O)c2cc([N+](=O)[O-])cc(I)c2NCC[C@@H](C(N)=O)NC1=O	22.5 µM (active)
CC(=O)C12CC(C)=C(C)CC1CC1C3CCC4=CC(=O)CCC4(C)C3CCC12C (centres undefined)	> 38 µM
CN(c1ccccc1)c1ccc([N+](=O)[O-])c2nonc12	20.3 µM (active)
CCCc1[nH]nc2c1C(c1ccc(Br)s1)C(C#N)=C(N)O2 (centres undefined)	17.8 µM (active)
Cc1ccsc1/C=N/NC(=O)Cc1cc(=O)[nH][nH]1	6.88 µM (active)
Cc1cc(C(=O)CCl)c(C)n1CC1COc2ccccc2O1 (centres undefined)	37.5 µM (active)
COc1cccc(/C=N/Nc2cc(C)nc(-c3ccccc3O)n2)c1O	> 38 µM
Cc1cccc(CS(=O)(=O)c2ncc(Cl)c(C(=O)Nc3ccc(F)cc3)n2)c1	2.65 µM (active)
CCOC(=O)C(CC)Sc1ncnc2c1nnn2-c1ccc(F)cc1 (centres undefined)	> 38 µM
CN1CCc2nc(SC(C(=O)O)c3ccccc3)c(C#N)c(-c3cccs3)c2C1 (centres undefined)	31.1 µM (active)
CCOC(=O)C1=C(c2ccc(OC)cc2)C(=O)c2ccccc2C1=O	6.35 µM (active)
COc1ccc(C(=O)NC(=S)NNC(=O)CCc2ccccc2)cc1	> 38 µM
CCCCCCCCc1c(O)nc(-n2[nH]c(C)c(CCO)c2=O)[nH]c1=O	> 38 µM
COc1ccc(C2C(C#N)=C(N)Oc3n[nH]c(C)c32)cc1CN1CCN(c2ccc(F)cc2)CC1 (centres undefined)	23 µM (active)
COc1ccc(-c2nnc(SC(=O)N3c4ccccc4Sc4ccccc43)o2)cc1	0.551 µM (active)
O=c1[nH]c2ccccc2n2c(-c3ccccc3)nnc12	26.2 µM (active)

SMILES	EC50
O=S(=O)(O)Oc1c[nH]c2ccccc12	0.78 µM (active)
Cc1cc2[nH]ncc2cc1NC(=S)NC(=O)c1ccccc1	> 38 µM
O=[N+]([O-])c1c(NCCO)cc(Sc2nc3ccccc3s2)c2nonc12	0.766 µM (active)
C=CS(=O)c1sc(Cl)c(N2CCOCC2)c1[N+](=O)[O-] (centres undefined)	24.9 µM (active)
COc1ccc(C(CCN(Cc2ccc(OC)c(OC)c2)C(=O)CCl)c2ccccc2)cc1 (centres undefined)	0.326 µM (active)
CCc1ccc(C2C(C#N)=C(N)Oc3n[nH]c(CC(=O)OC)c32)cc1 (centres undefined)	36.3 µM (active)
Cc1ccc(N(Cc2cc(=O)[nH]c3ccccc23)C(=O)CCl)cc1	0.148 µM (active)
CCCCCCCCCCOC(=O)Cn1c(COc2ccc(C)cc2)[n+](C)c2ccccc21	16.1 µM (active)
O=S(=O)(Nc1ccc(O)c2ccccc12)c1ccc(OC(F)(F)F)cc1	0.19 µM (active)
O=C1CC(c2ccccc2)=NN1c1ccc([N+](=O)[O-])cc1	15.8 µM (active)
COc1ccc(/C=C2/C(=O)N(c3ccccc3)N=C2C)c(OC)c1	21.7 µM (active)
O=C(CCCN1C(=O)/C(=C/c2ccccc2)SC1=S)Nc1ccc(O)cc1	> 38 µM
O=C1NC(c2ccc(-c3ccccc3[N+](=O)[O-])o2)C(C(=O)c2ccc(Cl)cc2)C(O)(C(F)(F)F)N1 (centres undefined)	25.2 µM (active)
O=C(Nc1ccccc1Cl)/C(Cl)=C(\Cl)S(=O)c1ccccc1 (centres undefined)	1.31 µM (active)
NC1=NN(c2cccc(C(=O)O)c2)C(=O)C1	31.6 µM (active)
CCOCC(=O)NCc1ccc2c(c1)cc(C)n2C	> 12 µM
Cc1ccc(NC(=O)c2cnc(SCC(=O)NCC3CCCO3)n(C)c2=O)cc1 (centres undefined)	> 38 µM
Cc1c(-c2nn(C)c(=O)c3ccccc23)oc2ccc(F)cc2c1=O	6.81 µM (active)
CC1=NNC(=O)C1Cc1c(Cl)cccc1Cl (centres undefined)	3.71 µM (active)
